Screening results deposited in PubChem by National Center for Advancing Translational Sciences (NCATS).
HCMV inh – human cytomegalovirus inhibition; HFF cells, HCMV-luciferase reporter, 72 h; active compounds read low; activity change, negative = inhibition, % at 57.5 µM; 410,000 compounds, 4.5% hits; AID 1259415; in the data active = activity change below about -60%; inconclusive = no clear call, values can overlap the other calls; inactive = above about -39%
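Screen run at 2 compound doses on HFFs infected with reporter HCMV, MOI 1 PFU/cell. Luciferase activity from cell lysates at 72 h post infection gave inhibition relative to buffer-only and Salinomycin wells.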
FMDV antiviral – antivirals against foot and mouth disease virus | 410,000 compounds, 1.2% hits | FMDV antiviral cell-based qHTS | Potency, µM (doses to about 57.9 µM), inactives show at the highest dose activity change, negative = inhibition, hits mostly inhibitors; calls by dose curve; tested in HEK293T cells; note: read-out not given here; potency is the fitted concentration of half-maximal effect; nearly all actives have a fitted effect of over 45% in size
Vaccinia Venus – inhibitors of vaccinia virus (Venus reporter); Vaccinia virus Venus reporter expression, fluorescence; Potency, µM (top dose mostly 36.5 µM), without a hit: at the highest dose activity change, negative = inhibition, hits mostly inhibitors; 330,000 compounds, 0.46% hits; AID 720580; calls by dose curve; tested in A549 cells; note: potency is the fitted concentration of half-maximal effect; nearly all actives have a fitted effect of over 30% in size
VACV mCherry inh – vaccinia inhibition (mCherry reporter). 310,000 compounds, 0.63% hits. Vaccinia virus mCherry reporter infection, fluorescence. Potency, µM (top dose mostly 36.5 µM), without a hit: top-dose activity change, negative = inhibition, most hits filed as inhibitors. AID 720579; calls by dose curve; tested in A549 cells; note: potency is the fitted concentration of half-maximal effect; nearly all actives have a fitted effect of over 35% in size
HCV inhibitor – blocks hepatitis C virus. AID 651820. 340,000 compounds, 3.4% hits. Huh7.5.1 HCVcc-Cre infection, luciferase reporter, 44 h. Potency, µM (highest dose often 41.8 µM), inactives show top-dose activity change, negative = inhibition, usual class: inhibitors; active = well fitted inhibition curve with a large enough effect; inconclusive = small, poorly fitted or top-dose-only effect, or another doubt; inactive = no such curve, though single readings can be large or run the other way; note: potency is the fitted concentration of half-maximal effect
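Cells (1,000/well) were plated 4 h before compound, then infected with HCVcc-Cre virus (~0.5 moi). After 44 h further culture, infection was read as luciferase luminescence following a 15 min substrate incubation at room temperature.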
* = called active by the depositor; i = inactive; ? = inconclusive; · = no result given; ! = not confirmed by another sample; [ ] = dose if it differs, or a comment. Rows were chosen to be rich in hits. Some 7.3% of all compounds tested hit in one or more screens of this group. % is set by controls: 0 for no effect and ±100 for the full control effect.

SMILES	HCMV inh	FMDV antiviral	Vaccinia Venus	VACV mCherry inh	HCV inhibitor
Cc1cc(C(C)(C)C)cc(C)c1C[n+]1ccc2ccccc2c1	-96.4*	?	·	·	?
COc1ccccc1N1CCN(CC(O)COc2cc(C)cc(C)c2)CC1 (configuration not stated)	-23.0	-10.8%	-12.0%	-7.5%	·
O=C(COC(=O)c1ccccc1F)Nc1cccnc1Cl	-21.0	6.5%	-2.9%	i	4.3%
COC(=O)c1c(NC(=O)CCCOc2ccc(C)cc2)sc2c1C(C(=O)OC)CC2 (configuration not stated)	10.8	?	-1.4%[7.34 µM]	-10.8%[7.34 µM]	·
O=c1oc2ccccc2n1CCCOc1ccccc1Cl	71.9	58.2%	3.2%	-4.8%	·
CSc1nnc(N2C(=O)C(O)=C(C(=O)c3ccco3)C2c2cccc(Cl)c2)s1 (configuration not stated)	0.0	-4.0%	·	·	5.4%
N#Cc1cccc(NC(=O)CNc2cccc(S(=O)(=O)N3CCCCC3)c2)c1	?	35.5µM*	-7.2%	-14.0%	?
CCOc1cccc2sc(N(CCCN(C)C)C(=O)c3ccc(S(=O)(=O)N(C)c4ccccc4)cc3)nc12	-25.5	-17.4%	?	?	?
Cc1ccccc1NC(=O)c1ccc(N/N=C/c2ccccc2O)c([N+](=O)[O-])c1	-84.5*	4.1%	-7.8%	-19.3%	-26.3%
COc1ccccc1C(CNC(=O)C(C)Oc1ccc(Br)cc1)N1CCCC1 (configuration not stated)	-31.7	14.3%	0.0%	-10.9%	?
CCC(C)(C)NC(=O)CN(Cc1ccc(OC)cc1)C(=O)CCC(=O)Nc1nccs1	-1.1	4.1%	1.1%	-6.3%	6.6%
CC(C)(C)NC(=O)CN1C(=O)NC(c2ccccc2)(c2ccccc2)C1=O	-81.1*	-13.3%	3.4%	-8.7%	-7.5%
CCc1c(C)nc2ncnn2c1NCCc1ccccc1	-34.7	?	·	·	28.2µM*
COC(=O)c1ccc(C(=O)NC2CCCc3c2cnn3-c2ccc(C)c(C)c2)cc1 (configuration not stated)	?	?	?	?	12.6µM*
O=C(COc1ccccc1[N+](=O)[O-])Nc1cccc(S(=O)(=O)N2CCCC2)c1	?	-8.0%	-20.4%	-7.2%	?
C=CCn1c(O)c(N=NC(=S)Nc2cccc(OC)c2)c2ccccc21	-75.9*	-14.7%	-13.5%	-20.5%	?
CCN(CC)C(=O)Cn1c(SCC(=O)Nc2ccc(F)cc2)nc2ccccc21	-4.5	-4.9%	1.2%	-11.0%	·
N[C@H](C(=O)O)[C@@H]1CC(Cl)=NO1	·	-17.0%	?	2µM*	·
Cn1cc(-c2cc3n(n2)CCC(=O)N3CC(=O)NCc2ccccc2)c2ccccc21	26.5	9.3%	-5.4%	i	·
Cc1cc2n(n1)C(c1c[nH]c3ccccc13)Nc1ccccc1-2 (configuration not stated)	·	-2.6%	-22.9%	?	3.98µM*
CC(=O)/C=C/c1ccccc1Oc1c(F)c(F)nc(F)c1F	-67.0*	31.6µM*	·	·	-18.7%
CN(C)c1ccc(-c2ccc3ncnc(NC4CC4)c3c2)cc1	·	-11.0%	·	·	·
CCNc1nc(Nc2ccc(C)c(Cl)c2)c2cnn(C)c2n1	-20.2	?	·	·	14.1µM*
Cc1cccc(C)c1Nc1sc(C(=O)c2ccccc2)c(N)c1S(=O)(=O)c1ccccc1	-61.6*	-18.5%	-22.3%	-29.5%	·
CSc1nnc(NC(=O)c2nc(S(=O)(=O)Cc3ccccc3F)ncc2Cl)s1	-96.1*	7.08µM*	-6.2%	i	?
SMILES	HCMV inh	FMDV antiviral	Vaccinia Venus	VACV mCherry inh	HCV inhibitor
COc1ccc(Cl)cc1C(=O)NNC(=O)CSc1nncn1C	-90.6*	41.1%	12.5%	-19.5%	11.0%
CCOC(=O)Cc1csc(SCC(=O)NC2CCS(=O)(=O)C2)n1 (configuration not stated)	-6.6	-2.8%	·	·	7.1%
COc1ccc(S(=O)(=O)c2c(C)c(NS(=O)(=O)c3ccccc3)cc(C)c2O)cc1	-62.5*!	1.9%	-16.3%	-7.3%	3.7%
CCc1nnc(NC(=O)c2ccc(S(=O)(=O)N3CCCC(C)C3)cc2)s1 (configuration not stated)	-2.1	0.4%	8.6%	-5.3%	-3.2%
CC1(C)C2CCC(C2)C1C/C=N/NC(N)=S (configuration not stated)	-72.9*	?	-36.8%	?	-5.4%
COc1ccc(C(=O)C2CCCN(C(=O)CCc3scnc3C)C2)c(C)c1 (configuration not stated)	-76.3*	-19.1%	-16.4%	-7.0%	?
COc1ccc(C(=O)NC2CCCc3c2cnn3-c2cccc(C)c2C)o1 (configuration not stated)	-93.0*	-7.6%	·	·	?
Clc1ccc(OCCSc2ncccn2)c(Br)c1	93.2	-12.5%	-12.6%	-13.2%	11.2µM*
COc1cc(C2C(C#N)=C(N)Oc3cc4c(cc32)OCO4)cc(OC)c1OC (configuration not stated)	-86.1*	-15.5%	?	?	25.9%
COc1ccc(-c2cn3cccnc3n2)cc1NC(=O)Nc1ccc(Cl)cc1	-35.8	4.9%	-20.6%	-18.1%	·
CCn1c(=O)c2cc(C(=O)Nc3ccc(OC)cc3OC)sc2c2ccccc21	-19.5	-19.7%	-5.0%	-12.1%	-8.0%
CCCCc1nn2c(=O)cc(COC(=O)c3ccccc3C)nc2s1	13.5	19.4%	0.3%	0.0%	·
COc1c(C)cc(NS(=O)(=O)c2ccc3c(c2)OCCO3)cc1C	-39.0	-4.4%	-12.6%	-20.5%	·
Cc1cccc(-n2ncc3c2CCCC3NC(=O)Cc2c(C)noc2C)c1C (configuration not stated)	?	-21.7%	·	·	8.91µM*
O=C(NCc1ccccn1)c1ccccc1OCc1ccccc1Cl	-66.2*	-4.1%	-8.7%	-16.3%	·
Cc1cc(OCC(=O)Nc2sc3c(c2C#N)CC(C)(C)NC3(C)C)c(C(C)C)cc1Cl	-21.1	?	·	·	3.16µM*
CCOc1ccccc1CN(Cc1ccco1)S(=O)(=O)c1ccc(-n2cnnn2)c(OC)c1	-74.4*	41.9%	?	?	?
Cc1cccc(-n2ncc3c2CCCC3NC(=O)CCc2cccnc2)c1C (configuration not stated)	-62.9*	0.0%	·	·	?
CCOc1cc2[nH]c(=O)n(CCC(=O)N3CCN(c4ccccc4OC)CC3)c(=O)c2cc1OCC	1.7	-28.1%	·	·	13.1%
CCCn1c(CNc2ccc(Br)cc2)nc2ccccc21	?	-17.6%	?	11.2µM*	?
O=C(COc1ccccc1)Nc1cccc(S(=O)(=O)N2CCCC2)c1	-7.6	-4.4%	-15.1%	i	-26.2%
CS(=O)(=O)c1ccc(-c2ccc3c(c2)CC(CNC(=O)C2(N4CCOCC4)CCCCC2)O3)cc1 (configuration not stated)	·	-11.9%	?	-14.5%	·
CN(Cc1ccc2c(c1)OCCO2)C(=O)CN1C(=O)NC2(CCCCC2)C1=O	-12.9	-20.8%	·	·	3.6%
O=C(Nc1ccc(-c2csc(Nc3cccc(C(F)(F)F)c3)n2)cc1)c1cc([N+](=O)[O-])cc(C(F)(F)F)c1	-78.3*	?	?	-29.5%	?
O=S(=O)(c1cccc(S(=O)(=O)N2CCCC2)c1)N1CCCCC1	-8.5	-10.5%	-6.6%	-25.7%	13.3%
